Shown is part of a subset that was picked to be rich in hits.
Cycloheximide cs = counter-screen for Shiga toxin inhibitors: cycloheximide protein synthesis inhibition. max response, %. cell reporter, cycloheximide protein synthesis inhibition counterscreen. 300,000 tested, 12% active; in the data active = max response mostly above about 13%, no sharp cut-off; inactive = mostly below about 14%; also: read at 38.3 µM for the half of the compounds with a filed dose; 0% is about no effect
Giardia FBPA inh = blocks Giardia fructose-bisphosphate aldolase activity | A8B2U2 | purified Giardia FBPA | Potency, µM (top dose mostly 59.6 µM), for the others: at the highest dose activity, negative = inhibition, actives largely listed as inhibitors | 290,000 tested, 0.71% active | AID 2451; also: potency is read from the fitted curve at half-maximal effect; % is scaled to controls: 0 for no effect and ±100 for the full control effect; nearly all actives have a fitted effect of over 55% in size
Target sequence (A8B2U2 whole entry, looked up): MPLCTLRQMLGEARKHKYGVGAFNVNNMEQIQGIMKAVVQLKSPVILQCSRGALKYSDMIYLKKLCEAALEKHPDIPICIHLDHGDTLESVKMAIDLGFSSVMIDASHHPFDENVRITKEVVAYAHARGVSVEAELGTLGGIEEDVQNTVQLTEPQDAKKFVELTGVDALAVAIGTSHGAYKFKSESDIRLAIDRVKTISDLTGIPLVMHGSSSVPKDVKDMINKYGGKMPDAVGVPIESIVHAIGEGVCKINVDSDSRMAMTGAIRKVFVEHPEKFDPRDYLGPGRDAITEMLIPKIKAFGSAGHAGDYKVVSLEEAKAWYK
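40 nM FBPA preincubated 10 min at RT with compound (up to 57.5 uM final), then substrate plus GAPDH/TPI/NAD/arsenate coupling and diaphorase/resazurin added. Fluorescence read after 20 min at RT, 525/598 nm.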
Shiga inhibitor = Shiga toxin inhibition; 290,000 tested, 9.2% active; inhibition, % at 38.7 µM; Vero cells, Shiga toxin protein synthesis inhibition reporter; in the data active = inhibition mostly above about 28%, no sharp cut-off; inactive = mostly below about 43%; also: 0% is about no effect
LmPK inhibitor = blocks Leishmania mexicana pyruvate kinase activity; Q27686; purified LmPK, Kinase-Glo ATP luminescence, 1 h; Potency, µM (series often up to 57.5 µM), for the others: at the highest dose activity change, negative = inhibition, hits mostly inhibitors; 290,000 tested, 0.37% active; also: potency is read from the fitted curve at half-maximal effect; % is scaled to controls: 0 for no effect and ±100 for the full control effect
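Screened at intermediate enzyme activity to detect both inhibitors and activators: LmPK at 0.1 nM, with a 0.5 nM enzyme column as activation reference. PEP 0.5 mM, ADP 0.1 mM; ATP detected by luminescence after 1 h.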
TbPYK inhibitor = T. brucei pyruvate kinase inhibition | TbPYK enzyme, Kinase-Glo Plus ATP luminescence, 45 min | Potency, µM (highest dose often 76.8 µM), for inactives: at the top dose activity, negative = inhibition, actives largely listed as inhibitors | 410,000 tested, 0.12% active; also: potency is read from the fitted curve at half-maximal effect; % is scaled to controls: 0 for no effect and ±100 for the full control effect; nearly all actives have a fitted effect of over 50% in size
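Glycolytic pyruvate kinase of T. brucei was incubated with substrate, test compound and 130 uM ADP for 45 minutes at room temperature. Luminescent Kinase-Glo Plus signal was measured after 10 minutes.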
Sm TGR inh = S. mansoni TGR enzyme inhibition. purified TGR, DTNB reduction, TNB absorbance 405 nm. AID 485364. Potency, µM (doses to about 114 µM), inactives show top-dose activity change, negative = inhibition, most hits filed as inhibitors. Q962Y6. 360,000 tested, 3% active; also: potency is read from the fitted curve at half-maximal effect; % is scaled to controls: 0 for no effect and ±100 for the full control effect; nearly all actives have a fitted effect of over 60% in size
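TGR 20 nM + NADPH 100 uM (dispensed conc.), cpd preinc 15 min RT; start with NADPH (500 uM addition) then DTNB (15 mM addition). Kinetic TNB absorbance, 405 nm filter. Four-parameter Hill fit across titration.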
The depositor's hits bear a star; ? = inconclusive; · = not tested or not shown. Unless noted, calls follow the shape of the dose curve; as a rule, active = well fitted curve in the direction sought with a large enough effect; inconclusive = small, poorly fitted or top-dose-only effect, or another doubt; inactive = no such curve, though single readings can be large; an effect the other way counts as inactive or inconclusive.

SMILES	Cycloheximide cs	Giardia FBPA inh	Shiga inhibitor	LmPK inhibitor	TbPYK inhibitor	Sm TGR inh
COCCCNC(=O)/C=C/c1ccc(Cl)cc1Cl	17*	-3%	54*	-1%	0%	11%
Cc1ccc(N/C=C/C(=O)c2ccccc2)cc1Br	54*	2%	·	-1%	-6%	-2%
CC(C)N1CCc2c(sc(NC(=O)c3nc4ccccc4s3)c2C(N)=O)C1	18	-11%	47	0%	1%	-1%
N=C(N)c1ccc(OCCCOc2ccc(C(=N)N)cc2Br)c(Br)c1	·	·	·	·	-1%	·
CC(C)(C)c1cc(C(=O)NNc2cccc(Cl)c2)n(Cc2ccccc2)n1	20*	-7%	46*	0%	3%	-3%
COc1ccc(CNc2oc(COc3ccc(Cl)cc3)nc2C#N)cc1	-3	3%	-2	6%	-2%	33%
COc1ccc(OC)c(CCNC(=O)CCCn2c(=O)c3cccn3c3ccc(F)cc32)c1	·	·	·	·	-1%	2%
Nc1ccc(C(=O)Nc2cccc(N)c2)cc1	20*	-10%	77*	-24%	0%	1%
Cc1ccc(CCNC(=O)c2ccc(NC(=O)N3CCSc4ccccc43)cc2)cc1	·	·	·	·	-5%	12%
CNC(=O)c1cc2c(-c3ccccc3)nn(C)c2s1	-2	0%	17	-4%	5%	23%
CCOc1cc(/C=N/O)ccc1OCc1ccc([N+](=O)[O-])cc1	9	?	37*	0%	-14%	1%
COc1ccccc1NC(=O)Cn1c(SCC(=O)N(C)c2ccccc2)nc2ccccc21	·	·	·	·	1%	1%
Cc1cccc(OCC(=O)O/N=C(\N)Cc2cccs2)c1	-4	-1%	-6	-1%	2%	6%
CN(Cc1cccc2cnccc12)C(=O)c1cc(COc2ccc(F)cc2Cl)on1	23*	8%	32	1%	-3%	1%
CC(C)N(CCNC(=O)c1ccc(OCC2CCCO2)cc1)C(C)C (stereo not drawn)	-3	-5%	-18	-8%	3%	-3%
Cc1c(C(=O)Oc2cccc3cccnc23)cccc1[N+](=O)[O-]	41*	?	171*	10%	2%	0%
CCC(=O)N1CCc2cc(Br)cc(S(=O)(=O)N3CCCC(C(=O)Nc4cccc(F)c4)C3)c21 (stereo not drawn)	·	·	·	·	-5%	49%
Cc1ccc(C)c(-n2c(CCC(=O)O)ccc2-c2ccc(Cl)cc2)c1	·	·	·	·	-12%	?
Nc1nc(-c2ccccc2)cc(N2CCCCC2)n1	3	5%	6	2%	3%	?
COc1ccc2oc(C(=O)N(C)Cc3ccc4c(c3)OCCO4)c(C)c2c1	·	·	·	·	0%	0%
CCOc1ccccc1NC(=O)C1=C(C)Nc2ncnn2C1c1ccco1 (stereo not drawn)	·	·	·	·	-3%	7%
COc1ccc(NC(=O)c2noc3c2CCC3)cc1	35*	-10%	65*	16µM*	-17%	-23%
C1CCC2(CC1)C1=C(CCCC1)Nc1nnnn12	-6	-20%	-14	0%	·	45µM*
CCCc1ccc(C(=O)NC(=O)c2ccccc2O)cc1	23*	19%	19	-11%	1%	11%
COc1ccc(C2=CSC3=NCCN23)cc1Br	·	·	·	·	6%	·
SMILES	Cycloheximide cs	Giardia FBPA inh	Shiga inhibitor	LmPK inhibitor	TbPYK inhibitor	Sm TGR inh
CC1(c2ccc3noc(-c4ccc(F)cc4)c3c2)OCCO1	19*	-6%	72	4%	4%	7%
COc1ccc(C(=O)Nc2ccc3c(c2)Cc2ccccc2-3)cc1	-3	·	-6	6%	0%	9%
Cc1ccccc1-c1nc2cc(Cl)ccc2o1	38*	2%	87	-22%	4%	-3%
COc1ccc(OC)c(/C=N/OC(=O)Nc2ccc(Cl)cc2)c1	4	-9%	11	-2%	7%	0%
Cc1cc(NC(=O)c2ccc(C)c([N+](=O)[O-])c2)no1	31	-1%	32*	-3%	-8%	-3%
CNC(=S)N/N=C/C1=CCC2CC1C2(C)C (stereo not drawn)	-6	-7%	-2	0%	2%	2%
CCOC(=O)c1ccc(NC(=O)CCc2c(C)nc3c(c(C)nn3C(C)(C)C)c2C)cc1	·	·	·	·	-1%	1%
O=C(N/N=C/c1ccsc1)c1ccc2ccccc2n1	41*	-13%	74*	-1%	-7%	7%
CCN(CC)c1ccc(/C=N/N=C(N)N)c(O)c1	-2	-14%	-22	-2%	-7%	-30%
CCOC(=O)N1CCN(C/C(Cl)=C/c2ccccc2)CC1	14*	?	20*	-3%	0%	-24%
C(=C\c1ccccc1)/CSc1nnc(-c2cnccn2)n1Cc1ccco1	6	-9%	-1	-2%	-25%	20µM*
Cc1cccc(-c2[nH]c(C(C)(C)C)nc2-c2ccc3nccnc3c2)n1	·	·	·	·	0%	·
COc1ccc(-c2coc3cc(O[C@@H]4O[C@H](CO)[C@@H](O)[C@H](O)[C@H]4O)c(OC)cc3c2=O)cc1	·	·	·	·	12%	·
C/C(=N\Nc1nc(C)cc(-c2ccccc2)n1)c1ccccc1	17*	7%	16	-2%	-11%	0%
O=C(CSc1nnc(-c2ccncc2)n1Cc1ccco1)Nc1cccc(O)c1	-2	-2%	-5	-1%	1%	-10%
CCOc1ccc(NC(=O)c2c(NCc3ccc(C)o3)sc3c2CCC(C)C3)cc1 (stereo not drawn)	·	·	·	·	-17%	25µM*
CC(C)c1ccc(C(=O)NC2=NCCS2)cc1	53*	-1%	63*	-3%	2%	-17%
Cc1ccc(C(=O)NCCc2ccncc2)cc1	27*	3%	42*	-6%	-1%	-11%
Nc1ccccc1SCc1c(Cl)cccc1Cl	1	-4%	22	-2%	-7%	-9%
Cc1ccc(-c2cc(-c3ccco3)c(C#N)c(=O)[nH]2)cc1	1	?	16	3%	-15%	2.2µM*
COc1ccc(CNC(=O)c2cc(-c3cccs3)on2)cc1	19*	3%	34	1%	-5%	0%
CC(C(=O)OCc1nnc(-c2ccccc2)o1)N1C(=O)c2ccccc2C1=O (stereo not drawn)	32*	10%	92*	5%	6%	0%
CCN1CCCc2cc(CN(CCN3CCOCC3)C(=O)Nc3ccc(C)c(C)c3)ccc21	1	-11%	-1	-1%	-9%	0%
Cc1ccc(CNC(=O)C2CC(=O)N(C3CCCC3)C2)cc1 (stereo not drawn)	·	·	·	·	-8%	-6%
CCN1CCN(c2ncnc3c2cnn3-c2ccc(Cl)cc2)CC1	45*	1%	74*	1%	-3%	28%
CCOC(=O)c1cn[nH]c1NC(=S)Nc1ccc(OC)cc1	17	?	1	-4%	-14%	?
COc1ccc(-c2cc(CNC(=O)CCl)on2)cc1	11	1%	19	0%	-10%	35µM*
